Only some compounds are listed: those with a hit (about 1.2% of all), similar ones and a draw of the others.
Gli-Sufu block – Gli-Sufu pathway antagonists, primary screen, luciferase luminescence, Sufu-KO-LIGHT cells, uHTS; Sufu-KO-LIGHT fibroblasts, Gli luciferase reporter luminescence; inhibition, % at 5 µM; 340,000 compounds, 0.74% hits; AID 588413, 2011;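 active means inhibition above about 55%, limit read from the data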;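 further: 0% = DMSO-treated cells and 100% = wells with medium but no cells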
LRH-1 inv ag – LRH-1 (NR5A2) inverse agonists, primary screen, cell-based, luminescence, HEK293T, StAR-luciferase reporter. Nuclear receptor subfamily 5 group A member 2 (Homo sapiens), O00482. LRH-1 transfected, 24 h. inhibition, % at 3.6 µM. 360,000 compounds, 0.13% hits. AID 602396, 2012;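 active means inhibition above the mean inhibition of all tested compounds plus 3 SD, cut at about 73% in these data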;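 further: 0% = DMSO wells and 100% = reporter-only cells lacking LRH-1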
NCOA2 inhibitor – inhibition of GAL4-SRC2 driven luciferase reporter, primary screen, SRC2 inhibitor project, cell-based, luminescence. Nuclear receptor coactivator 2 (Homo sapiens), Q15596. HEK293 GAL4-SRC2 luciferase reporter. inhibition, % at 9 µM. 370,000 compounds, 0.17% hits. AID 651957, 2012;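 active means inhibition above the mean inhibition of all tested compounds plus 3 SD, set per campaign, cut at about 52% in these data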;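 further: 0% = DMSO treated cells and 100% = cells given Gossypol at 36 µM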
NCOA1 inh – SRC1 coactivator transcriptional activity inhibitors, primary screen, cell-based, luminescence | inhibition, % at 3.6 µM | HEK293 GAL4-SRC1 luciferase reporter | Nuclear receptor coactivator 1 (Homo sapiens), Q15788 | AID 588354, 2011 | 360,000 compounds, 0.12% hits;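 active means inhibition above the campaign mean plus 3 SD, with each screening campaign given its own cutoff, cut at about 60% in these data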;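 further: 0% = DMSO treated cells and 100% = gossypol at 36 µM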
NCOA3 inh – SRC3 coactivator transcriptional activity inhibitors, primary screen, cell-based, luminescence. Nuclear receptor coactivator 3 (Homo sapiens), Q9Y6Q9. HEK293 GAL4-SRC3 luciferase reporter. inhibition, % at 3.6 µM. 360,000 compounds, 0.17% hits. AID 588352, 2011;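 active means inhibition above a per-campaign cutoff, the mean of all compounds plus 3 SD, cut at about 60% in these data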;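 further: 0% = DMSO-treated cells and 100% = gossypol-treated cells at 36 µM; higher means less SRC3-driven luciferase light from the GAL4 reporter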
COUP-TFII inh – NR2F2 transcriptional activity inhibitors, primary screen, cell-based, luciferase reporter, HEK293T, luminescence; COUP transcription factor 2 (Homo sapiens), P24468; HEK293T NGFI-A luciferase reporter; inhibition, % at 8.6 µM; 370,000 compounds, 0.7% hits; AID 686940, 2013;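 active means inhibition above a per-plate cutoff, mean inhibition of test wells between control levels plus 3 SD, cut at about 38% in these data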;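 further: cells cotransfected with COUP-TFII expression vector driving the NGFI-A reporter; 0% = median of COUP-TF2 test wells and 100% = reporter-only cells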
Gli-Sufu confirm – Gli-SUFU pathway antagonists, confirmation, single concentration, luciferase luminescence, Sufu-KO-LIGHT cells; Gli luciferase reporter; inhibition, % at 5 µM; 2,500 compounds, 40% hits; AID 602428, 2012; shares compounds with Gli-Sufu block;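 active means mean inhibition at 5 µM reaching about 45%, limit read from the data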;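 further: plate controls were DMSO-treated cells for no effect and wells lacking cells for full effect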
Gli cytotox – cytotoxicity in Sufu-KO-LIGHT cells, confirmation, cytotoxicity control for Gli-SUFU antagonist project, cell-based, ATP luminescence, single concentration; shares compounds with Gli-Sufu block; cytotoxicity, % at 5 µM; 2,500 compounds, 32% hits;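 active means mean cytotoxicity at 5 µM above about 25%, limit read from the data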;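 further: cells exposed to compound overnight for roughly 16 to 18 hours; plate controls were DMSO wells with cells for no effect and medium without cells for full effect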
Wnt3a counter – Wnt3a reporter signal inhibition, confirmation, counter-screen for Gli-SUFU antagonist project, Wnt-LIGHT cells, luminescence, single concentration; shares compounds with Gli-Sufu block; Wnt3a-driven luciferase reporter; inhibition, % at 6.25 µM; 2,500 compounds, 20% hits; AID 651995, 2013;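 active means mean inhibition above about 25%, limit read from the data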
Active calls of the source: *; . = not tested or not shown.

SMILES	Gli-Sufu block	LRH-1 inv ag	NCOA2 inhibitor	NCOA1 inh	NCOA3 inh	COUP-TFII inh	Gli-Sufu confirm	Gli cytotox	Wnt3a counter
CCOC(=O)c1sc2nc(CC(=O)OC)nc(NCc3ccc(Cl)cc3)c2c1C	55*	5	.	7	-6	.	53*	26*	-19
Cc1ccc(S(=O)(=O)N(C)[C@H]2C[C@H]3c4cc(-c5ccc6c(c5)OCO6)ccc4CCN3C[C@H]2[C@H](C)O)cc1	.	.	-3	.	.	-13	.	.	.
Cc1cc(N2CCN(CC(C)(C)O)C[C@@H]2C)ccc1N1CCN(Cc2ccccc2)[C@@H](C)C1	.	.	24	.	.	13	.	.	.
Cc1ccc(Nc2nc(N3CCOCC3)c3ccccc3n2)cc1	1	-40	-12	-2	8	7	.	.	.
CS(=O)(=O)c1ccc(C(=O)OCC(=O)NC(=O)C2CCCCC2)cc1[N+](=O)[O-]	65*	0	-4	-2	1	-19	14	3	9
Cc1ccc(S(=O)(=O)NCC(=O)NCc2ccncc2)cc1	-12	18	-2	0	13	-4	.	.	.
Cc1onc(-c2ccccc2Cl)c1C(=O)N1CCCCCC1	59*	-1	-1	-7	-2	-39	24	4	4
CCOC(=O)N1CCN(C(=O)c2ccc3c(c2)N(Cc2cccc(Cl)c2)C(=O)c2ccccc2S3=O)CC1 (stereo not drawn)	56*	16	10	-3	-2	-12	12	12	2
Cc1cc(C)cc(C(=O)OCCN2CCN(C3CN(Cc4cn(Cc5ccc([N+](=O)[O-])cc5)nn4)S(=O)(=O)C3)CC2)c1 (stereo not drawn)	.	.	14	.	.	23	.	.	.
COc1cccc(CC(=O)NCC2CCN(C(=O)C(=O)c3cccs3)CC2)c1	.	.	-14	.	.	-21	.	.	.
COc1ccc(OC)c(Nc2nc(-c3sc(NC(=O)C(C)(C)C)nc3C)cs2)c1	-12	29	-24	11	-13	31	.	.	.
COc1ccc(-c2cc(C(=O)N3CCCCCC3)c3ccccc3n2)cc1OC	.	-39	19	2	8	0	.	.	.
COc1cc2c(cc1OC)C(C(=O)O)C(c1ccc3c(c1)OCO3)N(C)C2=O (stereo not drawn)	.	.	16	.	.	3	.	.	.
C[C@@H]1CN([C@@H](C)CO)C(=O)CCCn2cc(nn2)CO[C@H]1CN(C)S(C)(=O)=O	.	.	-12	.	.	15	.	.	.
Cc1cccc(CN[C@@H]2CC[C@@]34CCCN3C(=O)CCC[C@H]4C2)c1	.	.	.	.	.	6	.	.	.
CCc1c(C)nc2cc(-c3ccc(OC)c(OC)c3)nn2c1NCC1CC1	74*	-43	-20	-15	-22	-7	74*	27*	35*
C#CCNC(=O)C[C@H]1C[C@@]2(C(=O)OC)C(=C[C@H](COCc3ccccc3)O[C@@H]2C)N(CCC2=CCCCC2)C1=O	.	.	-34	.	.	7	.	.	.
Cn1c(CSCc2ccc(F)cc2)nnc1SCC(=O)Nc1nccs1	61*	2	25	18	21	35	23	10	-18
CCOc1ccc(-c2nc(CSCC(=O)NCC3CCCO3)c(C)o2)cc1 (stereo not drawn)	89*	6	-9	-5	-4	-3	89*	8	25
CCn1cc(CNC(=O)C2CCC(=O)N(Cc3ccccc3F)C2)cn1 (stereo not drawn)	51	-11	-9	-11	-8	4	21	-2	15
CCn1c(-c2nonc2NC(=O)c2ccccc2)nc2ccccc21	70*	-2	-6	1	-1	1	27	12	24
Cc1[nH]c2ccccc2c1CC(=O)Nc1ccc(Nc2ccncc2)cc1	.	.	8	.	.	-22	.	.	.
CC(=O)c1cc(-c2ccccc2)n(CCC(=O)NC2CCCCCCC2)c1C	70*	-16	5	3	-5	18	13	-10	-44
N#CC1CCN(c2nc(-c3ccc(Br)cc3)cs2)CC1	.	.	.	.	.	-6	.	.	.
COc1ccc(C(O)C(CN2CCOCC2)c2ccccc2)cc1F (stereo not drawn)	6	9	12	2	13	-4	.	.	.
SMILES	Gli-Sufu block	LRH-1 inv ag	NCOA2 inhibitor	NCOA1 inh	NCOA3 inh	COUP-TFII inh	Gli-Sufu confirm	Gli cytotox	Wnt3a counter
C=CCN1C[C@H](COC(=O)c2cccc(C)c2)Oc2cccc(F)c2S1(=O)=O	.	.	21	.	.	10	.	.	.
CN(C(=O)C1CCN(S(=O)(=O)c2cccs2)CC1)C1CCCCC1	0	0	-6	-27	4	-5	.	.	.
COc1ccc(-n2nc(C(=O)c3cccs3)cc(-c3nc4ccccc4[nH]3)c2=N)cc1	98*	-8	-15	-1	-5	-12	3	-16	-13
CC1CN(C(=O)CCc2cc(C(C)(C)C)c(O)c(C(C)(C)C)c2)CC(C)O1 (stereo not drawn)	66*	22	-19	0	-11	3	86*	31*	29*
COc1ccc(N(CC(=O)NCc2ccc(F)cc2)C(=O)CCC(=O)Nc2ccccn2)cc1	69*	-6	-14	-21	12	-16	16	22	-26
COC(=O)C1=C(C)NC(=S)NC1c1ccc(Br)cc1 (stereo not drawn)	.	.	-4	.	.	1	.	.	.
CCOC(=O)COc1cccc2c(=O)n(CC(=O)N3CCC(C)CC3)ccc12	-2	17	-16	-17	-2	8	.	.	.
O=C(c1ccc(Cl)cc1)c1ccc(OCC(=O)N2CCOCC2)cc1	69*	-13	-28	-5	7	-14	15	21	-36
COc1ccc(CN(C)CC2CCCN(CCc3ccc(F)cc3)C2)cc1OC (stereo not drawn)	21	-2	9	9	-12	30	.	.	.
O=C(Nc1nc2ncccn2c1-c1ccc(C(F)(F)F)cc1)c1ccc(F)cc1	.	.	-3	.	.	-11	.	.	.
CCOc1cccc(-c2c(C(=O)N/N=C(\C)c3ccncc3)nnn2-c2nonc2N)c1	-2	7	-3	-7	10	-8	.	.	.
CCC1(O)C(=O)OCc2c1cc1n(c2=O)Cc2cc3c(N)cccc3nc2-1 (stereo not drawn)	84*	92*	28	35	80*	22	63*	49*	-83

Screening data from PubChem.
